Screens from PubChem BioAssay.
TMEM16A act – mouse TMEM16A channel activation, primary screen; B-score at 10 µM; HEK293 TMEM16A/YFP-H148Q/I152L, iodide quench fluorescence; hits give low values; Q8BHY3; AID 623877; actives 0.3% (n = 340,000);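 active = fluorescence-ratio B-score plate-corrected deviation score at least 3 library SD below zero, with starting fluorescence score within 5 deviations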;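 note: channel opened by trigger with iodide after compound preincubation; score built on the fluorescence ratio of max minus min over baseline; more negative score means more quench and so TMEM16A activation or potentiation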
Target sequence (Q8BHY3 whole entry, looked up): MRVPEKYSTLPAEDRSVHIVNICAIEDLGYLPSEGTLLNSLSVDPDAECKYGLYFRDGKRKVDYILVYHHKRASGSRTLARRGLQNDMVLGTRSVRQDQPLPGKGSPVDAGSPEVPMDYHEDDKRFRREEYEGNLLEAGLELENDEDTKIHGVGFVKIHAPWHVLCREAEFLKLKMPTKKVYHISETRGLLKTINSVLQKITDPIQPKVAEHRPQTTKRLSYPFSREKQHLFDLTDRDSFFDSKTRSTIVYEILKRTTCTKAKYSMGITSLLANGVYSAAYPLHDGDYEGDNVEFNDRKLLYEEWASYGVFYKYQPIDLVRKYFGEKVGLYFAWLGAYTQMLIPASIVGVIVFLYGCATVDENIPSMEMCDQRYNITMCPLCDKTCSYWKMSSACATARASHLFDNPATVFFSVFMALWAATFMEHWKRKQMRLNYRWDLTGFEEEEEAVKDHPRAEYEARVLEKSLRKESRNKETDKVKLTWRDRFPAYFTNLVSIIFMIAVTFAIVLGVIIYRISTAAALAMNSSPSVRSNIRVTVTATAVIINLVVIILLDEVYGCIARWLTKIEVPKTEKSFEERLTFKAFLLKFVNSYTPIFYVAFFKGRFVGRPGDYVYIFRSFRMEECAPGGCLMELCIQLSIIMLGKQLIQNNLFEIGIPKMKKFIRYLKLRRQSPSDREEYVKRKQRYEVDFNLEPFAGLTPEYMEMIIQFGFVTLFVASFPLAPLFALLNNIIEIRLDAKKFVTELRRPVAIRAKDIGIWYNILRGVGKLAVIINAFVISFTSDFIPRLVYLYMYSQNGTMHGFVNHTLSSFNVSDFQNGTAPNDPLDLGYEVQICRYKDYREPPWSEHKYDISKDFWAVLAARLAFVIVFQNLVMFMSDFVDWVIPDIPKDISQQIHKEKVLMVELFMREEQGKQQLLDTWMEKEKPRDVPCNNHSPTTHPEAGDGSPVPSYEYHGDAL
CHT allo act – allosteric activators of human choline transporter CHT | B-score at 10 µM | CHT-expressing cells, membrane potential dye, choline EC20; hits give high values; LV-AA mutant CHT in HEK293 cells | actives 0.49% (n = 310,000) | Q9GZV3;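 active = initial fluorescence not abnormally high and integrated response B-score, plate-corrected, over 3 SD above library mean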
ANO1 block – blocks the mouse calcium-activated chloride channel TMEM16A. Q8BHY3. HEK293 TMEM16A/YFP iodide influx fluorescence, ionomycin. normalized B-score (activity score, 25-100; higher = stronger inhibition) at 10 µM. actives 1.2% (n = 310,000);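 active = ratio plate-corrected score three or more library SD toward inhibition, starting fluorescence score within five deviations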;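 note: score derived from kinetic fluorescence span divided by baseline fluorescence per well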
CHT inh – inhibitors of human choline transporter CHT; Q9GZV3; CHT-expressing cells, membrane potential dye, choline response; hits give low values; B-score at 10 µM; actives 0.86% (n = 310,000);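 active = B-score over 3 SD under the library average, and starting fluorescence ratio not unusually high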;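 note: choline stimulus applied at its EC90 after an EC20 pre-addition; B-score computed on integrated fluorescence ratio after choline addition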
CHT inh conf – confirmation of human choline transporter CHT inhibitors; shares compounds with CHT inh; CHT-expressing cells, choline membrane potential dye; LV-to-AA substituted CHT, HEK293 cells; CHT activity remaining % of control (hits give low values), % at 10 µM; actives 70% (n = 2,400);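 active = choline transporter activity left, mean of duplicates at 10 µM, below buffer-only control mean minus 3 SD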;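 note: depolarization triggered by choline at its EC90 following an EC20 pre-addition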
HEK293 MPD ctr – activity in parental HEK293 cells lacking CHT | membrane potential ratio readout (active if shifted either direction beyond buffer ±3SD; no single direction) at 10 µM | actives 4% (n = 2,400) | AID 493222 | shares compounds with CHT inh | membrane potential dye, choline response; active = decrease or increase beyond buffer ±3SD;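 note: parental cells lack the transporter so any hit is non-specific; ratio is peak minus trough fluorescence over baseline after EC90 choline challenge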
Large screens that a line does not name were inactive (follow-up assays come after a bar, where shown). Sampled rows, rich in hits. Any-hit rate of the full collection: about 2.3%.

CCCCCn1c(CN2CCN(C(=O)OCC)CC2)nc2c1c(=O)n(C)c(=O)n2C	none
C/C(=N\NS(=O)(=O)c1ccc(Cl)c([N+](=O)[O-])c1)c1cc2ccccc2o1	CHT inh -7.5 | CHT inh conf 71% | HEK293 MPD ctr inactive
O=C(NC1CCCC1)C(c1ccc(F)cc1)N(C(=O)Cc1cccs1)c1ccc2c(c1)OCCO2 (configuration not stated)	none
Cc1c(NC(=O)Nc2cccc(C(F)(F)F)c2)c(=O)n(-c2ccccc2)n1C	none
O=C(Nc1c(C(=O)N2CCC(N3CCCCC3)CC2)oc2ccccc12)c1ccc(F)cc1	CHT inh -13.1 | CHT inh conf 0.9% | HEK293 MPD ctr inactive
CC1CCC(NC(=O)Cn2c3c(c(-c4ccccc4Cl)cc2=O)CCC3)CC1 (configuration not stated)	CHT inh -6.81 | CHT inh conf 45.6% | HEK293 MPD ctr inactive
Nn1cnc2sc3c(c2c1=O)CCC3	none
C#CCOCCOCCOCCNc1nc(N2CCN(C(=O)Cn3cc(CC(C)O)nn3)CC2)nc(N2CCN(C(=O)[C@H](C)n3cc(CCC(=O)O)nn3)CC2)n1 (some centres not stated)	none (no result: CHT allo act, ANO1 block, CHT inh)
CC(C)(C)NC(=O)CSc1ncnc2c1nnn2Cc1ccccc1Cl	CHT inh -6.73 | CHT inh conf inactive | HEK293 MPD ctr inactive
CC1CCN(CCNC(=O)C2CCCN(c3ncnc4c3nc3n4CCCCC3)C2)CC1 (configuration not stated)	CHT inh -10.5 | CHT inh conf 32.1% | HEK293 MPD ctr inactive
CC(C)OC(=O)CN1CCN(C2c3ccccc3-c3ccccc32)CC1	CHT inh -5.6 | CHT inh conf 70% | HEK293 MPD ctr inactive
Cn1cc(C(=O)NCc2ccc(Cl)cc2)c(=O)c2cc(S(=O)(=O)N3CCOCC3)ccc21	none
CC(C)NC[C@H](O)c1ccc(O)c(O)c1	none | CHT inh conf 39.0% | HEK293 MPD ctr inactive
O=C(Cn1nc(C(F)(F)F)cc1C1CC1)NCc1ccccc1F	CHT inh -5.79 | CHT inh conf 65.0% | HEK293 MPD ctr inactive
CCN(CC)C1CC(=O)N(c2cccc(Cl)c2)C1=O (configuration not stated)	none
COc1ccccc1NC(=O)CCC(=O)OCC(=O)c1ccc(C)c([N+](=O)[O-])c1	none
O=[N+]([O-])c1cc([N+](=O)[O-])c2c(=Nc3ccccc3)n(-c3ccccc3)n(O)c2c1	CHT inh -6.22 | CHT inh conf 60.8% | HEK293 MPD ctr inactive
CC(C)c1nnc(NC(=O)c2nc(S(=O)(=O)Cc3ccccc3)ncc2Cl)s1	CHT inh -7.7 | CHT inh conf 3.0% | HEK293 MPD ctr inactive
Cn1c(SCC(=O)N2CCN(c3ccccc3)CC2)nnc1-c1ccccc1	CHT inh -5.27 | CHT inh conf 61.6% | HEK293 MPD ctr inactive
O=C(CSc1n[nH]c(-c2ccccc2)n1)Nc1ncc(Br)cc1Br	CHT inh -6.53 | CHT inh conf 56.7% | HEK293 MPD ctr inactive
Cc1cc(C)c(NC(=O)c2ccc[n+](Cc3ccc([N+](=O)[O-])cc3)c2)c(C)c1	CHT inh -10 | CHT inh conf 11% | HEK293 MPD ctr inactive
COCCN(C(=O)COC(=O)/C=C/c1cccc(OC)c1)c1c(N)n(CC(C)C)c(=O)[nH]c1=O	none (no result: CHT allo act, ANO1 block, CHT inh)
Cc1cc(C)c(C#N)c(N2CCN(C(=O)C3COc4ccccc4O3)CC2)n1 (configuration not stated)	none (no result: CHT allo act, ANO1 block, CHT inh)
CC(C)(C)c1ccc(-c2nnc(N)s2)cc1	CHT inh -6 | CHT inh conf inactive | HEK293 MPD ctr inactive
O=C(NCc1cccnc1)c1nc(-c2ccc(C(F)(F)F)cc2)no1	none
CCCN1C2=NCCCN2c2ccccc21	none
CC(CN1CCOCC1)OC(=O)c1ccccc1Cl (configuration not stated)	none
COc1nc(Nc2ccc(O)cc2)nc(OC(C(F)(F)F)C(F)(F)F)n1	none
CC1CCCCN1CCNC(=O)c1ccc2c(c1)N(Cc1ccccc1F)C(=O)c1ccccc1S2=O (configuration not stated)	none
COCCC1CCCCN1C(=O)c1cc(COc2cccc(C(C)=O)c2)on1 (configuration not stated)	none
COc1ccc(-c2nc(CN3CCN(c4ccccc4OC)CC3)c(C)o2)cc1	none
O=C(NCc1cn2ccsc2n1)c1cccs1	CHT inh -5.1 | CHT inh conf inactive | HEK293 MPD ctr inactive
CNC(=O)Nc1cccc(-c2ccnc(C)n2)c1	none
COc1ccc(S(=O)(=O)c2cnc3ccc(OC)cc3c2N2CCC3(CC2)OCCO3)cc1	CHT inh -9.7 | CHT inh conf 23% | HEK293 MPD ctr inactive
O=C(CNC(=O)c1ccccc1)NCCCSc1ccccc1	none (no result: CHT allo act, ANO1 block, CHT inh)
COc1ccccc1-c1nnc2n1N=C(c1ccc(O)c(O)c1)CS2	none
O=C(COC(=O)C(CO)NS(=O)(=O)c1ccc(Br)cc1)Nc1ccc2c(c1)OCCO2 (configuration not stated)	none (no result: CHT allo act, ANO1 block, CHT inh)
NC(=O)Nc1ccc(C(=O)OCC(=O)Nc2cccc(S(=O)(=O)NC3=NCCCCC3)c2)cc1	none
O=[N+]([O-])c1cc(Br)c(O)c(/C=N/Nc2nnnn2-c2cccc3ccccc23)c1	ANO1 block 100, CHT inh -9.2 | CHT inh conf 33% | HEK293 MPD ctr inactive
c1ccc(N2CCN(c3ccccc3)C2c2cccnc2)cc1	none
Cc1ccc(Cl)cc1N1CCN(C(=O)Cc2c(C(=O)O)[nH]c3ccc(Cl)cc23)CC1	CHT inh -7.6 | CHT inh conf 55% | HEK293 MPD ctr inactive
O=C(NC1CCCCC1)C(c1ccc2ncccc2c1)N(Cc1cccs1)C(=O)c1cccs1 (configuration not stated)	CHT inh -5.5 | CHT inh conf inactive | HEK293 MPD ctr inactive
CCNc1cc(Cl)nc(SC)n1	CHT inh -13.6 | CHT inh conf -6.5% | HEK293 MPD ctr inactive
CCOCCCn1c(=S)[nH]c2cc(C(=O)N3CCN(C4CCCCC4)CC3)ccc2c1=O	CHT inh -5.05 | CHT inh conf 57.1% | HEK293 MPD ctr inactive
N#C/C(=C\c1ccc(OCc2ccccc2)cc1)C(N)=O	none
CC(=O)Nc1ccc(Nc2cc(C)c3ccccc3n2)cc1	CHT inh -6.45 | CHT inh conf 45.6% | HEK293 MPD ctr inactive
